The entries come from a sample that favours hits as a whole.
DT40 TDP1 CPT: growth inhibition of DT40 Tdp1-/-;hTDP1 cells with camptothecin (screen for TDP1 inhibitors). AID 686979. chicken DT40 Tdp1-/-;hTDP1 cells + 20 nM CPT, ATP luminescence, 48 h. Potency, µM (series often up to 46.2 µM), for inactives: top-dose activity change, negative = growth inhibition, hits mostly inhibitors. 420,000 tested, 12% active; note: potency is the fitted concentration of half-maximal effect; nearly all actives have a fitted effect of over 55% in size
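Chicken DT40 Tdp1-/- cells complemented with human TDP1, 400 cells/well, exposed to compounds plus 20 nM camptothecin for at least 48 h at 37 C; viability read as ATP content by CellTiter-Glo luminescence.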
TDP1 cell noCPT: qHTS for Inhibitors of human tyrosyl-DNA phosphodiesterase 1 (TDP1): qHTS in cells in absence of CPT; Potency, µM (titrated, usually from 46.2 µM), for the others: at the highest dose activity change, negative = growth inhibition, most hits filed as inhibitors; DT40 Tdp1-/- hTDP1 cells, no CPT, ATP luminescence, 48 h; 420,000 tested, 15% active; note: potency is the fitted concentration of half-maximal effect; nearly all actives have a fitted effect of over 55% in size
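Chicken DT40 Tdp1-/- cells stably complemented with human TDP1 were seeded at 400 cells/well with DMSO in place of 20 nM camptothecin. After compound pinning, cells grew at least 48 hr at 37 °C; viability read by CellTiter-Glo luminescence.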
IL1B secr inh: inhibitors of inflammasome signaling (IL-1 beta secretion); activity change, % at 57.5 µM; 360,000 tested, 4.7% active; THP-1 LPS/ATP IL-1B secretion, AlphaLISA, 16 h; stronger effect = lower value; in the data active = activity change below about -50%; inconclusive = mostly about -30% to -49%
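THP-1 cells pretreated 1 hr with compounds (up to 57.5 uM final), then stimulated with LPS (250 ng/mL final) plus ATP (1.25 mM final); secreted IL-1B measured by AlphaLISA after 16 hr, decreased signal indicating inhibition.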
HT1080-NT tox: kills 2HG-producing HT-1080-NT fibrosarcoma cells; HT-1080-NT fibrosarcoma viability, CellTiter-Glo ATP luminescence, 48 h; Potency, µM (doses to about 46.1 µM), for inactives: top-dose activity, negative = less viability, hits mostly cytotoxic; 360,000 tested, 1.6% active; AID 686970;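 note: NT is the 2HG producing partner of a matched IDH1 knockdown line; potency is the fitted concentration of half-maximal effect; 0% = DMSO-treated cells and -100% = media-only wells without cells; nearly all actives have a fitted effect of over 55% in size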
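HT-1080-NT fibrosarcoma cells (2HG-overproducing), 750 cells/well in RPMI with 5% FBS, dosed after 2 h and incubated 48 h at 37C. CellTiter-Glo luminescence normalized to DMSO and no-cell wells; concentration-response curves fitted and classed.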
HT1080 IDH1KD tx: toxicity to HT-1080 IDH1 knockdown cells (counter line) | Potency, µM (top dose mostly 46.1 µM), for the others: at the highest dose activity, negative = toxicity, usual class: cytotoxic | 360,000 tested, 2% active | HT-1080 IDH1 knockdown viability, ATP luminescence, 48 h;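 note: potency is the fitted concentration of half-maximal effect; 0% = DMSO wells and -100% = cell-free medium wells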
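Viability of IDH1-knockdown HT-1080 fibrosarcoma cells was assessed by CellTiter-Glo after 48 h at 37 °C with titrated compound; concentration-effect curves were classified by fit quality and response size.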
12-LOX inh: blocks human arachidonate 12S-lipoxygenase; purified 12hLO, xylenol orange hydroperoxide absorbance; 580,000 tested, 1.1% active; Potency, µM (titrated, usually from 108 µM), for inactives: top-dose activity change, negative = inhibition, most hits filed as inhibitors; P18054; note: potency is the fitted concentration of half-maximal effect
Target sequence (P18054 whole entry, looked up): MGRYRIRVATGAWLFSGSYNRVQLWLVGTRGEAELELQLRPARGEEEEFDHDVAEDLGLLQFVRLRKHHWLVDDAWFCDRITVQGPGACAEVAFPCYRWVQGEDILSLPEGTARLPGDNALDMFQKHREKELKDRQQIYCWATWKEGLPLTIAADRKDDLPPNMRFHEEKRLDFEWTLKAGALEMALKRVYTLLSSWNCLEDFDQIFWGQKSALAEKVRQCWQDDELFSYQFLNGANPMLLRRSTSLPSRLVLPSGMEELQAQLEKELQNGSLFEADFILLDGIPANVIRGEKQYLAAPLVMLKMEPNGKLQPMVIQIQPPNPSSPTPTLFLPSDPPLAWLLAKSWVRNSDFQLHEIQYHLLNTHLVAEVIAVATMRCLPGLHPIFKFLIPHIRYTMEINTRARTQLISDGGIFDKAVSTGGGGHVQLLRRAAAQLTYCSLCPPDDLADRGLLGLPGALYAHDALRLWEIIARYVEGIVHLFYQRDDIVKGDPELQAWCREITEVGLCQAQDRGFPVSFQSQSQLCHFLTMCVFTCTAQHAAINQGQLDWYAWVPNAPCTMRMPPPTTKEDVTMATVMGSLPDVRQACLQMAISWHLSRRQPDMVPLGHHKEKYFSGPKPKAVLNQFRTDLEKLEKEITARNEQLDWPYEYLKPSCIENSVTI
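Purified human 12hLO (150 nM final) in 25 mM Hepes, 0.01% Triton X-100, pH 7.0 was preincubated 15 min at room temperature with compound. Then 40 uM arachidonic acid was added, 30 min. Hydroperoxide was read by Fe-XO absorbance ratio 573/405 nm.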
Active calls of the source: *; ? = inconclusive; . = not tested or not shown; [ ] = another dose, or the depositor's remark. Unless noted, calls come from the whole dose curve; as a rule, active = well fitted curve in the direction sought with a large enough effect; inconclusive = small, poorly fitted or top-dose-only effect, or another doubt; inactive = no such curve, though single readings can be large; an effect the other way counts as inactive or inconclusive. Unless noted, % is set by controls: 0 for no effect and ±100 for the full control effect.

SMILES	DT40 TDP1 CPT	TDP1 cell noCPT	IL1B secr inh	HT1080-NT tox	HT1080 IDH1KD tx	12-LOX inh
O=C(N/N=C/C=C\c1ccco1)c1ccccn1	9.2µM*	16.4µM*	-4.6	?	-20.1%	0.0%
CCc1ccc(CNC(=O)c2cccc(-n3c(C)nc4cccnc43)c2)cc1	13µM*	16.4µM*	.	.	.	-23.6%
CC(N)=Nc1ccc([N+](=O)[O-])cc1	-10.3%	-2.8%	5.8	19.3%	13.1%	14.3%
Cc1cccc(C)c1NC(=O)C(=O)NCC1CCCN1S(=O)(=O)c1cccs1 (configuration not stated)	?	11.6µM*	27.0	0.8%	0.1%	-3.8%
O=C(CCc1ccccc1)NC(c1cccs1)c1cc(Cl)c2cccnc2c1O (configuration not stated)	3.66µM*	4.11µM*	109.2	?	?	-6.0%
CCN1CCN(C(=O)CCc2nc3ccccc3c(=O)[nH]2)CC1	?	-4.4%	34.9	-8.3%	0.0%	290.0%[57.4 µM]
Cc1ccc2oc(=O)c3cnn(CC(=O)N4CCN(c5cc(Cl)ccc5C)CC4)c3c2c1	?	16.4µM*	.	.	.	-2.3%
COCCC1CCCCN1C(=O)c1cc(COc2ccc(-n3cncn3)cc2)on1 (configuration not stated)	5.17µM*	2.06µM*	-14.7	-3.3%	?	4.6%
COCc1ccc(C(=O)NCc2ccc(C#N)cc2)cc1	.	.	.	.	.	4.2%
CCC(C)(C)NC(=O)CSc1nc(C)c(C)n1C1CCCCC1	.	.	.	.	.	33.2%
COc1cccc(C2C=C(c3ccc(Br)s3)Nc3ncnn32)c1OC (configuration not stated)	?	?	-18.4	6.4%	4.7%	.
CN(N=O)c1ccc(/C=C2\C=Cc3ccccc32)cc1	2.2%	-27.7%	.	.	.	.
COc1ccc(Cl)cc1C(=O)Nc1ccc(F)c(S(=O)(=O)N2CCOCC2)c1	.	.	.	.	.	4.5%
CC1CCCCC1N(C)C(=O)c1ccsc1 (configuration not stated)	.	.	.	.	.	13.4%
COc1cccc(/C(C)=N/Nc2ccc(S(=O)(=O)N3CCCCC3)cn2)c1	?	2.91µM*	-2.3	-10.6%	-8.9%	14.5%
O=C(Cc1ccc(Br)cc1)N1CCN(c2ccccc2O)CC1	2.2%	-12.2%	-26.4	-8.1%	-22.6%	?
Cc1nn(-c2ccc(N3CCCCC3)nn2)c(C)c1CCC(=O)Nc1ccc(F)cc1F	16.4µM*	18.4µM*	.	.	.	-0.2%
Cc1cccc(N2CCN(c3ncnc4c3nc3n4CCCCC3)CC2C)c1 (configuration not stated)	7.31µM*	9.2µM*	.	.	.	0.7%
COc1ccccc1N1CCN(CC(O)COc2ccc3c(c2)CCC3)CC1 (configuration not stated)	16.4µM*	?	-64.2*	-26.8%	?	24.6%
COc1ccc(-c2csc(=NCCO)n2-c2ccccc2)cc1	?	18.4µM*	-74.2*	-23.6%	-14.0%	?
N#Cc1ccc(Oc2cccc3cccnc23)c([N+](=O)[O-])c1	4.2%	?	-8.0	2.2%	-0.2%	27.6%
CC(C)(C)NC(=O)C(c1ccsc1)N(CCc1ccccc1)C(=O)Cn1nnc2ccccc21 (configuration not stated)	?	-29.6%	25.9	-6.0%	2.0%	23.6%
Cc1nn(-c2ccc(N3CCCCC3)nn2)c(C)c1CCC(=O)Nc1ccc(F)c(F)c1	?	-27.8%	-13.3	-29.3%	-20.2%	24.5%
C[C@H]1CCC[C@]2(C)C[C@H]3OC(=O)C(CN4CCCCCC4)[C@H]3C=C12 (some centres not stated)	?	?	-98.1*	16.4µM*	?	12.8%
COc1ccc(-c2sc3ccc(OC)cc3c2C#CCCO)cc1	?	?	0.0	-18.1%	-29.3%	.
SMILES	DT40 TDP1 CPT	TDP1 cell noCPT	IL1B secr inh	HT1080-NT tox	HT1080 IDH1KD tx	12-LOX inh
O=C(COc1ccccc1Cl)Nc1cccc(S(=O)(=O)N2CCCC2)c1	16.4µM*	20.6µM*	-20.5	-1.1%[9.24 µM]	0.3%	152.9%
CC(=O)N1c2ccccc2N=C(c2ccc(C(F)(F)F)cc2)C1C(=O)NC(C)C (configuration not stated)	20.6µM*	23.1µM*	42.0	-7.9%	-13.9%	0.5%
CN(Cc1nccn1C)C(=O)c1csc2nc(-c3ccc(C(F)(F)F)cc3)cn12	.	.	.	.	.	55.4%
COc1cccc(Nc2ccc3c(n2)C(C)(C(=O)NC(C)C)CN(C)C3)c1 (configuration not stated)	.	.	.	.	.	8.4%[176 µM]
CCOc1ccccc1C(=O)N1CCc2cc(OC)c(OC)cc2C1COc1ccc2c(C)cc(=O)oc2c1 (configuration not stated)	?	9.2µM*	.	.	.	-0.1%
Cc1ccc(NC(=O)CN2CCCC2c2cccs2)cc1S(=O)(=O)N1CCCCC1 (configuration not stated)	18.4µM*	23.1µM*	-9.4	-7.8%[9.24 µM]	?	7.4%
O=C(Nc1ccncc1Cl)C(Sc1ccccc1)c1ccccc1 (configuration not stated)	.	.	.	.	.	1.7%
CN(C)CCCNc1nc2sc3c(c2c(=O)n1CCc1ccccc1)CCCCC3	?	16.4µM*	.	?	?	?
CC1=C(C(=O)N2CCOCC2)CC(CC(=O)NCc2ccco2)C(=O)N1Cc1ccc(C(C)(C)C)cc1 (configuration not stated)	29.1µM*	20.6µM*	-16.2	-6.8%	-5.4%	3.5%
O=C1c2ccccc2C(=O)N1CCCCN(C(=O)c1cccc([N+](=O)[O-])c1)c1ccc(Cl)cc1	20.6µM*	16.4µM*	-8.2	-0.6%	-13.1%	-14.2%
Cc1c(C(=O)Nc2ccc(Cl)cc2)c2ccccn2c1CCc1ccncc1	?	?	-59.4*	-14.9%	-2.7%	?
NNc1nc2sc3c(c2c(=O)n1Cc1ccccc1)CCC3	-16.5%	-11.0%	-5.3	-4.5%	-0.2%	66.3%
COc1ccc(-c2nc3ccc(C)cn3c2Cc2cccc(Cl)c2)cc1OC	?	18.4µM*	-0.1	?	18.4µM*	?
CC1(C)CC(=O)c2sc(NC(=O)CCS(=O)(=O)c3ccccc3)nc2C1	3.26µM*	5.8µM*	-82.1*	-20.8%	-28.9%	36.4%[57.4 µM]
Brc1ccc(-c2cnc(-c3ccccc3)o2)cc1	.	.	.	.	.	12.8%
CN(C)c1ccc(C(C(=O)NCc2ccccc2)N(Cc2cccnc2)C(=O)c2snc(C(N)=O)c2N)cc1 (configuration not stated)	20.6µM*	16.4µM*	-19.5	-12.4%	-27.1%	-14.8%

From PubChem BioAssay
